# PubChem BioAssay (NCI)
# Compounds without any hit were thinned out: in the full panel of roughly 83,000, 20% have a hit.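 Method: cells in 96-well plates; compound added at one concentration; 48 h incubation; percent growth measured; values under 10 scored active.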 Active and inactive are the calls of the source.
# Experiments:
# Experiment in all cases: NCI-60 one-dose screen, 48 h (100 = growth as untreated, 0 = no growth, -100 = all killed)
# Details in all cases: 10 µM
# NCI-H460 lung = test system: NCI-H460 lung
# RXF 393 renal = test system: RXF 393 renal
# SK-MEL-5 melanoma = test system: SK-MEL-5 melanoma
# CCRF-CEM leukemia = test system: CCRF-CEM leukemia
# OVCAR-4 ovarian = test system: OVCAR-4 ovarian
# NCI/ADR-RES ovarian = test system: NCI/ADR-RES ovarian
# T-47D breast = test system: T-47D breast
# BT-549 breast = test system: BT-549 breast
# MDA-MB-435 melanoma = test system: MDA-MB-435 melanoma
# SW-620 colon = test system: SW-620 colon
# HCC-2998 colon = test system: HCC-2998 colon
# KM12 colon = test system: KM12 colon
# HOP-92 NSCLC = test system: HOP-92 NSCLC
# SNB-19 CNS = test system: SNB-19 CNS
# ACHN renal = test system: ACHN renal
# HCT-116 colon = test system: HCT-116 colon
# SR leukemia = test system: SR leukemia
# MCF7 breast = test system: MCF7 breast
Structure (SMILES),growth (NCI-H460 lung),growth (RXF 393 renal),growth (SK-MEL-5 melanoma),growth (CCRF-CEM leukemia),growth (OVCAR-4 ovarian),growth (NCI/ADR-RES ovarian),growth (T-47D breast),growth (BT-549 breast),growth (MDA-MB-435 melanoma),growth (SW-620 colon),growth (HCC-2998 colon),growth (KM12 colon),growth (HOP-92 NSCLC),growth (SNB-19 CNS),growth (ACHN renal),growth (HCT-116 colon),growth (SR leukemia),growth (MCF7 breast)
Cc1cc(N=C2NC(=O)S/C2=C\c2ccc(F)cc2)n[nH]1,5.74% (active),-37.4% (active),16.5% (inactive),9.4% (active),22.7% (inactive),9.56% (active),18.1% (inactive),3.56% (active),-11.3% (active),20.7% (inactive),22.4% (inactive),28.2% (inactive),,,,,,
COc1ccc(Cc2nn(CC(=O)N/N=C/c3ccc([N+](=O)[O-])cc3)c(=O)c3c(C)noc23)cc1,,55.5% (inactive),92.8% (inactive),69.5% (inactive),1.77% (active),73.9% (inactive),73.5% (inactive),87.4% (inactive),71.7% (inactive),60.9% (inactive),105% (inactive),79.7% (inactive),91.6% (inactive),59.6% (inactive),47.7% (inactive),27% (inactive),,
CC1(C)CC[C@]2(C(=O)O)CC[C@]3(C)C(=CCC4[C@@]5(C)C[C@@H](O)[C@@H]6OC(c7cccc(F)c7)OC[C@@]6(C)C5CC[C@]43C)C2C1 (stereo partly specified),27.6% (inactive),67.2% (inactive),45.9% (inactive),32% (inactive),54.6% (inactive),43.7% (inactive),38.9% (inactive),39% (inactive),58.1% (inactive),31% (inactive),37.5% (inactive),21.3% (inactive),41.9% (inactive),45.7% (inactive),17.6% (inactive),9.3% (active),,
COc1ccc(Cc2nn(CC(=O)N/N=C/c3ccc(Br)cc3)c(=O)c3c(C)noc23)cc1,,-33.7% (active),85.7% (inactive),40.5% (inactive),,41.1% (inactive),-1.9% (active),50% (inactive),54.1% (inactive),48.8% (inactive),73.8% (inactive),60.7% (inactive),-15% (active),21.6% (inactive),5.6% (active),,,
O=C1S/C(=C\c2ccc([N+](=O)[O-])cc2)C(=O)N1CCN1CCCCC1,115% (inactive),132% (inactive),101% (inactive),116% (inactive),,109% (inactive),95.6% (inactive),118% (inactive),102% (inactive),113% (inactive),104% (inactive),105% (inactive),146% (inactive),,103% (inactive),,111% (inactive),94.2% (inactive)
